Measurements: PubChem BioAssay (EPA / NIEHS)
Activity calls are given as the source filed them. How the source made its calls: active means hit-call score of the fitted dose curve at least 0.9, where 1 is the maximum; inactive means score below 0.9.

Key:
[1] = read-out: Tissue plasminogen activator (tPA), PLAT (gene 5327); assay: BSK_BE3C_tPA: BioMAP Diversity Plus: BE3C Assay for Tissue plasminogen activator (tPA) Biomarker Activity (AID 2283041); details: primary human bronchial epithelial cells; actives raise or lower the signal
Procedure, shortened: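 Human primary bronchial epithelial cells were dosed with chemical and tPA biomarker levels measured by ELISA 24 hours later. Activity was fitted bidirectionally against DMSO as negative control and baseline.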

[2] = read-out: Interleukin-8 (IL8), CXCL8 (gene 3576); assay: BSK_CASM3C_IL8: BioMAP Diversity Plus: CASM3C Assay for Interleukin-8 (IL8) Biomarker Activity (AID 2283042); details: primary human coronary artery smooth muscle cells; actives raise or lower the signal;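 further: IL-8 protein level quantified by ELISA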
[3] = read-out: Human Leukocyte Antigen - DR isotype (HLADR), HLA-DRA (gene 3122); assay: BSK_CASM3C_HLADR: BioMAP Diversity Plus: CASM3C Assay for Human Leukocyte Antigen - DR isotype (HLADR) Biomarker Activity (AID 2283043); details: primary human coronary artery smooth muscle cells; actives raise or lower the signal;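 further: cell-surface HLA-DR protein level quantified by ELISA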
[4] = read-out: Macrophage colony-stimulating factor (MCSF), CSF1 (gene 1435); assay: BSK_CASM3C_MCSF: BioMAP Diversity Plus: CASM3C Assay for Macrophage colony-stimulating factor (MCSF) Biomarker Activity (AID 2283044); details: primary human coronary artery smooth muscle cells; actives raise or lower the signal;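 further: M-CSF protein amount quantified by ELISA after 24 h exposure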
[5] = read-out: Low-density lipoprotein receptor (LDLR), LDLR (gene 3949); assay: BSK_CASM3C_LDLR: BioMAP Diversity Plus: CASM3C Assay for Low-density lipoprotein receptor (LDLR) Biomarker Activity (AID 2283045); details: primary human coronary artery smooth muscle cells; actives raise or lower the signal;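 further: LDLR protein level on the cell surface quantified by ELISA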
[6] = read-out: Monocyte Chemoattractant Protein-1 (MCP1), CCL2 (gene 6347); assay: BSK_CASM3C_MCP1: BioMAP Diversity Plus: CASM3C Assay for Monocyte Chemoattractant Protein-1 (MCP1) Biomarker Activity (AID 2283046); details: primary human coronary artery smooth muscle cells; actives raise or lower the signal;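 further: MCP-1 level quantified by ELISA 24 h after dosing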
[7] = BSK_CASM3C_Proliferation: Cell Proliferation Assessment in the BioMAP Diversity Plus: CASM3C Assay (AID 2283047); details: primary human coronary artery smooth muscle cells;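 further: sulforhodamine B total protein stain as relative cell number at 560 nm; sub-confluent cells exposed 48 h before staining; fitted both ways against DMSO so gain or loss of cell number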
[8] = read-out: Monokine induced gamma interferon (MIG), CXCL9 (gene 4283); assay: BSK_CASM3C_MIG: BioMAP Diversity Plus: CASM3C Assay for Monokine induced gamma interferon (MIG) Biomarker Activity (AID 2283048); details: primary human coronary artery smooth muscle cells; actives raise or lower the signal;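 further: MIG protein level measured by ELISA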
[9] = read-out: serum amyloid A (SAA), SAA1 (gene 6288); assay: BSK_CASM3C_SAA: BioMAP Diversity Plus: CASM3C Assay for serum amyloid A (SAA) Biomarker Activity (AID 2283049); details: primary human coronary artery smooth muscle cells; actives raise or lower the signal;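 further: SAA protein level quantified by ELISA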
[10] = BSK_CASM3C_SRB: Viability Assessment in the BioMAP Diversity Plus: CASM3C Assay (AID 2283050); details: primary human coronary artery smooth muscle cells;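 further: total protein by SRB staining as cytotoxicity measure in parallel cultures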
[11] = read-out: Thrombomodulin, THBD (gene 7056); assay: BSK_CASM3C_Thrombomodulin: BioMAP Diversity Plus: CASM3C Assay for Thrombomodulin Biomarker Activity (AID 2283051); details: primary human coronary artery smooth muscle cells; actives raise or lower the signal;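 further: thrombomodulin protein level measured by ELISA 24 h after dosing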
[12] = read-out: Tissue Factor, F3 (gene 2152); assay: BSK_CASM3C_TissueFactor: BioMAP Diversity Plus: CASM3C Assay for Tissue Factor Biomarker Activity (AID 2283052); details: primary human coronary artery smooth muscle cells; actives raise or lower the signal;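 further: cell surface tissue factor protein level read by ELISA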
[13] = read-out: Interferon-gamma inducible Protein 10 (IP10), CXCL10 (gene 3627); assay: BSK_hDFCGF_IP10: BioMAP Diversity Plus: hDFCGF Assay for Interferon-gamma inducible Protein 10 (IP10) Biomarker Activity (AID 2283053); details: primary human foreskin fibroblasts; actives raise or lower the signal
Procedure, shortened: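 Human foreskin fibroblast primary cells (hDFCGF system) were dosed with chemical and assayed at 24 h; IP-10 measured by ELISA. Activity fitted bidirectionally relative to DMSO negative control as baseline.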

[14] = read-out: Urokinase-type plasminogen activator receptor (uPAR), PLAUR (gene 5329); assay: BSK_CASM3C_uPAR: BioMAP Diversity Plus: CASM3C Assay for Urokinase-type plasminogen activator receptor (uPAR) Biomarker Activity (AID 2283054); details: primary human coronary artery smooth muscle cells; actives raise or lower the signal;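 further: cell-surface uPAR protein level quantified by ELISA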
[15] = read-out: Vascular cell adhesion molecule 1 (VCAM1), VCAM1 (gene 7412); assay: BSK_CASM3C_VCAM1: BioMAP Diversity Plus: CASM3C Assay for Vascular cell adhesion molecule 1 (VCAM1) Biomarker Activity (AID 2283055); details: primary human coronary artery smooth muscle cells; actives raise or lower the signal;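 further: VCAM-1 protein level quantified by ELISA on the cells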
[16] = read-out: Collagen III, COL3A1 (gene 1281); assay: BSK_hDFCGF_CollagenIII: BioMAP Diversity Plus: hDFCGF Assay for Collagen III Biomarker Activity (AID 2283056); details: primary human foreskin fibroblasts; actives raise or lower the signal
Procedure, shortened: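 hDFCGF primary human dermal fibroblasts; 24 h chemical exposure; collagen III by ELISA; bidirectional curve fit vs DMSO baseline (gain or loss of signal).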

[17] = read-out: Epidermal growth factor receptor (EGFR), EGFR (gene 1956); assay: BSK_hDFCGF_EGFR: BioMAP Diversity Plus: hDFCGF Assay for Epidermal growth factor receptor (EGFR) Biomarker Activity (AID 2283057); details: primary human foreskin fibroblasts; actives raise or lower the signal
Procedure, shortened: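 Primary human foreskin fibroblasts were exposed to compound for 24 h, after which cell-surface EGFR was quantified by ELISA. Activity was fitted bidirectionally against the DMSO negative control as baseline.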

[18] = read-out: Interleukin-8 (IL8), CXCL8 (gene 3576); assay: BSK_hDFCGF_IL8: BioMAP Diversity Plus: hDFCGF Assay for Interleukin-8 (IL8) Biomarker Activity (AID 2283058); details: primary human foreskin fibroblasts; actives raise or lower the signal
Procedure, shortened: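 ELISA read-out of IL-8 from primary human foreskin fibroblast cultures taken 24 h after dosing; values are bidirectional fits relative to DMSO vehicle.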

[19] = BSK_hDFCGF_Proliferation: Cell Proliferation Assessment in the BioMAP Diversity Plus: hDFCGF Assay (AID 2283059); details: primary human foreskin fibroblasts;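 further: curves fitted for both rise and fall of signal versus DMSO baseline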
Procedure, shortened: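 This proliferation readout used SRB total-protein staining of human foreskin fibroblasts […], normalized to DMSO with bidirectional curve fitting.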

[20] = read-out: Macrophage colony-stimulating factor (MCSF), CSF1 (gene 1435); assay: BSK_hDFCGF_MCSF: BioMAP Diversity Plus: hDFCGF Assay for Macrophage colony-stimulating factor (MCSF) Biomarker Activity (AID 2283060); details: primary human foreskin fibroblasts; actives raise or lower the signal
Procedure, shortened: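 ELISA read-out of M-CSF in human dermal foreskin fibroblast cultures, 24 h after chemical dosing; gain or loss of signal fitted bidirectionally relative to DMSO baseline.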

Measured: AC50

CCCCC/C=C/C=C/C=O
active: [3] 23.7 µM | [4] 20 µM | [6] 36.1 µM | [7] 30.3 µM | [10] 32.3 µM | [12] 30.8 µM | [13] 14.5 µM | [14] 32.9 µM | [15] 20 µM | [16] 10.8 µM | [18] 30.1 µM | [19] 4.99 µM | [20] 10.7 µM
inactive: [1] | [2] | [5] | [8] | [9] | [11] | [17]

O=C1OC2(c3cc(Br)c(O)c(Br)c3Oc3c2cc(Br)c(O)c3Br)c2c(Cl)c(Cl)c(Cl)c(Cl)c21
active: [1] 0.744 µM | [6] 0.0114 µM | [13] 20.8 µM | [15] 9.53 µM | [16] 4.38 µM | [17] 1.96 µM | [18] 22 µM | [19] 4.03 µM | [20] 1.56 µM
inactive: all other assays above

Cc1ccc2n[nH]nc2c1
inactive: all assays above

Nc1cc([N+](=O)[O-])ccc1Cl
inactive: all assays above

O=C1CCCCCCCCCCCCCCO1
active: [1] 12.7 µM | [2] 36.8 µM | [3] 28.4 µM | [4] 29 µM | [5] 30 µM | [6] 31 µM | [7] 20 µM | [8] 32.6 µM | [9] 29.8 µM | [10] 30.9 µM | [11] 27.8 µM | [12] 28.7 µM | [14] 31.9 µM | [15] 28 µM | [16] 11.4 µM | [19] 2.99 µM | [20] 9.4 µM
inactive: [13] | [17] | [18]

C=C[Si](OCC)(OCC)OCC
active: [19] 29.2 µM
inactive: all other assays above
